Results: PubChem BioAssay (Tox21)
Values joined by “and” are separate entries in the source; they are usually repeats but may differ in a detail not shown here. Equal values may be shown once. Where a structure was tested more than once in an assay, its records may differ in their call. Active and inactive are the calls of the source. Unless noted, calls come from the whole dose curve; as a rule, active = well fitted curve in the direction sought with a large enough effect in the repeat runs; inconclusive = weak or mixed curves; inactive = no such curve, though single readings can be large; an effect the other way counts as inactive or inconclusive.

Key:
[1] = qHTS assay to identify small molecule antagonists of the estrogen receptor alpha (ER-alpha) signaling pathway - cell viability counter screen (AID 743074; calls by dose curve;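 note: HEK293 cells carrying ER-alpha-UAS-bla reporter stimulated with 17beta-estradiol; nearly all actives have a fitted effect of over 45% in size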)
[2] = qHTS assay to identify small molecule antagonists of the estrogen receptor alpha (ER-alpha) signaling pathway using the BG1 cell line - cell viability counter screen (AID 743081);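 note: compound given together with 17beta-estradiol as the ER stimulus; nearly all actives have a fitted effect of over 45% in size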; note: potency is the fitted concentration of half-maximal effect
[3] = qHTS assay to identify aromatase inhibitors - cell viability counter screen (AID 743084);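 note: cells stimulated with testosterone during compound exposure; nearly all actives have a fitted effect of over 55% in size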; note: potency is the fitted concentration of half-maximal effect
[4] = molecular target: Aryl hydrocarbon receptor (Homo sapiens) (UniProt P35869); assay: qHTS assay to identify small molecule that activate the aryl hydrocarbon receptor (AhR) signaling pathway (AID 743085); note: nearly all actives have a fitted effect of over 15% in size; note: potency is the fitted concentration of half-maximal effect;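 for activation: HG2L7.5c1 human HepG2 liver cells with stably integrated DRE-driven firefly reporter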
Outline: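 Cell line HG2L7.5c1 (human hepatoma, 20× DRE-luc). Plated, 5 h 37C, compound/DMSO added, 24 h 37C. CellTiter-Fluor 30 min 37C → fluorescence; then ONE-Glo 30 min RT → luminescence.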

[5] = qHTS assay to identify small molecule that activate the aryl hydrocarbon receptor (AhR) signaling pathway - cell viability counter screen (AID 743086); note: nearly all actives have a fitted effect of over 45% in size; note: potency is the fitted concentration of half-maximal effect
Outline: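 HepG2-AhR-luc (HG2L7.5c1) cells, 4000/well, treated 24 h at 37 C with compound; viability measured as CellTiter-Fluor fluorescence after 30 min in the same wells as the luciferase read.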

[6] = molecular target: Peroxisome proliferator-activated receptor gamma (Homo sapiens) (UniProt P37231); assay: qHTS assay to identify small molecule agonists of the peroxisome proliferator-activated receptor gamma (PPARg) signaling pathway (AID 743094; active = well fitted activation curve with a large enough effect in the signal ratio in the repeat runs, not every such curve was filed as active; inconclusive = weak or mixed curves, or effect the other way; inactive = no such curve, though single readings can be large or run the other way; the % refers to the signal ratio)
Outline: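 GeneBLAzer PPARg UAS-bla HEK293H cells carrying a stably integrated beta-lactamase reporter were pre-incubated 5 h at 37C, then exposed to compounds in DMSO for 17 h at 37C; LiveBLAzer B/G FRET substrate was added for 1 h at room temperature and fluorescence read.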

[7] = qHTS assay to identify small molecule phospholipidosis (PLD) inducers (AID 1259344; active = well fitted curve in the direction sought with a large enough effect; inconclusive = small, poorly fitted or top-dose-only effect, or another doubt; inactive = no such curve, though single readings can be large; an effect the other way counts as inactive or inconclusive; note: potency is the fitted concentration of half-maximal effect)
Outline: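 Quantitative HTS in HepG2: compound plus LipidTOX Red dye for 24 h, paraformaldehyde fixation with Hoechst 33342, widefield high-content imaging; amiodarone as positive and DMSO as negative control.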

[8] = molecular target: Nuclear receptor subfamily 1 group I member 2 (Rattus norvegicus) (UniProt Q9R1A7); assay: Rat pregnane X receptor (rPXR) activation by small molecules, qHTS assay (AID 1346983); conditions: rPXR luciferase reporter cells, One-Glo luminescence, 24 h; max activation: stronger effect = higher value; note: nearly all actives have a fitted effect of over 20% in size; note: potency is the fitted concentration of half-maximal effect
Outline: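 Cell-based rPXR activation assay: rPXR cells, 2,000 per well, rested 5hr at 37 C, then exposed to compounds in DMSO for 24 hr at 37 C. Luciferase activity read by One-Glo luminescence after 30 min at room temperature.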

[9] = qHTS assay to identify small molecule antagonists of the thyroid receptor (TR) signaling pathway - cell viability counter screen (AID 743064); note: nearly all actives have a fitted effect of over 50% in size; note: potency is the fitted concentration of half-maximal effect
Outline: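 Fluorescence from CellTiter-Fluor, added after 23.5 h exposure at 37 °C, reported viability of GH3.TRE-Luc cells co-treated with compound and 1 nM T3. Measured in the same wells as the luciferase TR readout.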

[10] = qHTS assay to identify small molecule antagonists of the thyroid receptor (TR) signaling pathway (AID 743065); note: nearly all actives have a fitted effect of over 55% in size; note: potency is the fitted concentration of half-maximal effect
Outline: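 GH3.TRE-Luc rat pituitary cells (two TREs driving luciferase) were dosed with compound, then stimulated with 1 nM T3 (final) for 23.5 h at 37 C. ONE-Glo luminescence was the read-out, with CellTiter-Fluor fluorescence as the cytotoxicity counter-screen.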

[11] = molecular target: Estrogen receptor (Homo sapiens) (UniProt P03372); assay: qHTS assay to identify small molecule agonists of the estrogen receptor alpha (ER-alpha) signaling pathway (AID 743075; calls by dose curve;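 note: HEK293 GripTite cells with ER-alpha and UAS-driven beta-lactamase reporter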; note: potency is the fitted concentration of half-maximal effect)
Aromatase (Homo sapiens) = Aromatase (Homo sapiens) (UniProt P11511); assay: qHTS assay to identify aromatase inhibitors (AID 743083); note: nearly all actives have a fitted effect of over 55% in size; note: potency is the fitted concentration of half-maximal effect
[12] = molecular target: Nuclear receptor subfamily 1 group I member 2 (Homo sapiens) (UniProt O75469); assay: CYP3A4 induction through human pregnane X receptor (PXR) by small molecules, qHTS assay (AID 1346984); note: nearly all actives have a fitted effect of over 40% in size
Outline: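 DPX-2 cells (HepG2 co-transfected with PXR and CYP3A4 promoter-luciferase) treated with compounds 24 h at 37C; luciferin-IPA CYP3A4 substrate 3uM final added for 3 h, then One-Glo; luminescence read. qHTS format.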

[13] = molecular target: Nuclear receptor subfamily 1 group I member 2 (Homo sapiens) (UniProt O75469); assay: Human pregnane X receptor (PXR) activation by small molecules, qHTS assay (AID 1346985); note: nearly all actives have a fitted effect of over 40% in size; note: potency is the fitted concentration of half-maximal effect
Outline: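 DPX-2 cells (HepG2 co-transfected with a PXR response element and a CYP3A4-promoter luciferase construct) were seeded at 2,000 per well, rested 5 hr at 37C, then exposed to DMSO-dissolved compounds for 24 hr. Activation was read as luciferase luminescence.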

[14] = qHTS assay to identify small molecule antagonists of the estrogen receptor alpha (ER-alpha) signaling pathway using the BG1 cell line (AID 743080; calls by dose curve;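 note: BG1 cells stimulated with 17beta-estradiol alongside compound; nearly all actives have a fitted effect of over 25% in size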; note: potency is the fitted concentration of half-maximal effect)
Outline: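 BG1-Luc-4E2 cells (endogenous full-length ER-alpha, stable 4×ERE-luciferase) were starved 5 days in phenol-red-free medium with 10% charcoal-stripped FBS, plated 24 h, then given compound plus 17beta-estradiol for 21.5 h at 37 C; ONE-Glo luminescence read after 30 min.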

[15] = test system: thyroid hormone receptor (rat, GH3 cells); assay: qHTS assay to identify small molecule agonists of the thyroid receptor (TR) signaling pathway (AID 743066; calls by dose curve)
[16] = molecular target: Estrogen receptor (Homo sapiens) (UniProt P03372); assay: qHTS assay to identify small molecule antagonists of the estrogen receptor alpha (ER-alpha) signaling pathway (AID 743069; active = well fitted curve in the direction sought with a large enough effect in the signal ratio in the repeat runs, not every such curve was filed as active; inconclusive = weak or mixed curves, or effect the other way; inactive = no such curve, though single readings can be large or run the other way; the % refers to the signal ratio; note: potency is the fitted concentration of half-maximal effect)
Outline: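 Reporter cells (ER-alpha-bla, HEK293 background) are conditioned overnight in stripped-serum medium (2% charcoal-stripped FBS). Compound and 17beta-estradiol exposure runs 18 hr at 37C, 5% CO2.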

[17] = molecular target: Estrogen receptor (Homo sapiens) (UniProt P03372); assay: qHTS assay to identify small molecule agonists of the estrogen receptor alpha (ER-alpha) signaling pathway using the BG1 cell line (AID 743079); conditions: BG1Luc4E2 cells, ERE-luciferase agonist, 22 h; activation: at 70.3 µM (top of the series); note: nearly all actives have a fitted effect of over 20% in size; note: potency is the fitted concentration of half-maximal effect
% is set by controls: 0 for no effect and ±100 for the full control effect.

Estrogen receptor (Homo sapiens), sequence (P03372 whole entry, looked up): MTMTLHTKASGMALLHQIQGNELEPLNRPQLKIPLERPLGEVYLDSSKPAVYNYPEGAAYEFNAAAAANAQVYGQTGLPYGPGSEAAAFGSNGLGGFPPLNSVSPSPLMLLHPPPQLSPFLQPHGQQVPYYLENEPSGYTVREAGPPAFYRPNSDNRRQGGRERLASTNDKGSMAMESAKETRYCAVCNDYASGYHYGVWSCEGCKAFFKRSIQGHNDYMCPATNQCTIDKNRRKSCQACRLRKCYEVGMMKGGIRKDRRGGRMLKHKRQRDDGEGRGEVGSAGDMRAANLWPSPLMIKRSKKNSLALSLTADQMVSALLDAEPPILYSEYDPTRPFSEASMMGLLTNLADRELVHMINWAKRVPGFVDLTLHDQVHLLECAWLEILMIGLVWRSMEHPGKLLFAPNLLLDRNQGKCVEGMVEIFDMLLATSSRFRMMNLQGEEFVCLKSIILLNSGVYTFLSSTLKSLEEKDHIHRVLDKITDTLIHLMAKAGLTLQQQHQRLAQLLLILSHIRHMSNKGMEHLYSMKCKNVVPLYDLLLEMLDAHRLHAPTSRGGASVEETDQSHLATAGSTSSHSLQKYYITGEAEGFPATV
Aromatase (Homo sapiens), sequence (P11511 whole entry, looked up): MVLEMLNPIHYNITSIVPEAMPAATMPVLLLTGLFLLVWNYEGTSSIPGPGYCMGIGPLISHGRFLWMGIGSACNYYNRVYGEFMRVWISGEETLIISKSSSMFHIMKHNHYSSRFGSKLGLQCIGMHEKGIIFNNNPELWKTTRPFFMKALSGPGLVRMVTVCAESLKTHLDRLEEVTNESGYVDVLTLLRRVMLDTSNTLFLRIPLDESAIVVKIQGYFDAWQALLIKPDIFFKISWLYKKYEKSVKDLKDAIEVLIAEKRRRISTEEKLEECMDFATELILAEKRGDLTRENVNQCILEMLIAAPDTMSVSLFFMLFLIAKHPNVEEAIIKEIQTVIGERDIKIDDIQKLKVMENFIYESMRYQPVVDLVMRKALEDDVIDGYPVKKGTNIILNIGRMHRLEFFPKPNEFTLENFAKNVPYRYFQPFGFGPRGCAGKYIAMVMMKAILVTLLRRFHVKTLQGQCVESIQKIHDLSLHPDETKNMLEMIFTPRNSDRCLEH
Peroxisome proliferator-activated receptor gamma (Homo sapiens), sequence (P37231 whole entry, looked up): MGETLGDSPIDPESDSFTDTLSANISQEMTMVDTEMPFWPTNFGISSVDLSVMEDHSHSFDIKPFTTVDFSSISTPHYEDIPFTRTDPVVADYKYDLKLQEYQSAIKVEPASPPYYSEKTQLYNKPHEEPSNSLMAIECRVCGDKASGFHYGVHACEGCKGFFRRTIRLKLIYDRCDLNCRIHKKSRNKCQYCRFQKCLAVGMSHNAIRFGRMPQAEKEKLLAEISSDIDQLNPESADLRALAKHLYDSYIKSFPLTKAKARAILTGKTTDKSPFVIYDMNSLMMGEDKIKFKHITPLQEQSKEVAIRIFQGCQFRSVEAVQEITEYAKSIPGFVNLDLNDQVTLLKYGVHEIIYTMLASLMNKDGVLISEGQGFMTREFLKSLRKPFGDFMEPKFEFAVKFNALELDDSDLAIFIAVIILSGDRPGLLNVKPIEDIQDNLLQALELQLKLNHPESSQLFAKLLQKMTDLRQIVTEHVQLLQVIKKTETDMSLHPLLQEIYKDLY
Nuclear receptor subfamily 1 group I member 2 (Rattus norvegicus), sequence (Q9R1A7 whole entry, looked up): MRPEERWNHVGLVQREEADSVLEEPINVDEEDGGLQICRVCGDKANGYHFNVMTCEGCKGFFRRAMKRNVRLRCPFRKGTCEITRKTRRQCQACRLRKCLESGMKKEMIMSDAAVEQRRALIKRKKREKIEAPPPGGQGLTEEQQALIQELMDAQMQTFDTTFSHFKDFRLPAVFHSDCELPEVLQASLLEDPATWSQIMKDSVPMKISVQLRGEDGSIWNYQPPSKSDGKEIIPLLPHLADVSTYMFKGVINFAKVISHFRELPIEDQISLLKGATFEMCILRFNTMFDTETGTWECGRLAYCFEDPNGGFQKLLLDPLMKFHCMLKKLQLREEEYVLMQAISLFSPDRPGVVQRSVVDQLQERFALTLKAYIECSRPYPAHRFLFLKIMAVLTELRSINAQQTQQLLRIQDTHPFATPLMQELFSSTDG
Aryl hydrocarbon receptor (Homo sapiens), sequence (P35869 whole entry, looked up): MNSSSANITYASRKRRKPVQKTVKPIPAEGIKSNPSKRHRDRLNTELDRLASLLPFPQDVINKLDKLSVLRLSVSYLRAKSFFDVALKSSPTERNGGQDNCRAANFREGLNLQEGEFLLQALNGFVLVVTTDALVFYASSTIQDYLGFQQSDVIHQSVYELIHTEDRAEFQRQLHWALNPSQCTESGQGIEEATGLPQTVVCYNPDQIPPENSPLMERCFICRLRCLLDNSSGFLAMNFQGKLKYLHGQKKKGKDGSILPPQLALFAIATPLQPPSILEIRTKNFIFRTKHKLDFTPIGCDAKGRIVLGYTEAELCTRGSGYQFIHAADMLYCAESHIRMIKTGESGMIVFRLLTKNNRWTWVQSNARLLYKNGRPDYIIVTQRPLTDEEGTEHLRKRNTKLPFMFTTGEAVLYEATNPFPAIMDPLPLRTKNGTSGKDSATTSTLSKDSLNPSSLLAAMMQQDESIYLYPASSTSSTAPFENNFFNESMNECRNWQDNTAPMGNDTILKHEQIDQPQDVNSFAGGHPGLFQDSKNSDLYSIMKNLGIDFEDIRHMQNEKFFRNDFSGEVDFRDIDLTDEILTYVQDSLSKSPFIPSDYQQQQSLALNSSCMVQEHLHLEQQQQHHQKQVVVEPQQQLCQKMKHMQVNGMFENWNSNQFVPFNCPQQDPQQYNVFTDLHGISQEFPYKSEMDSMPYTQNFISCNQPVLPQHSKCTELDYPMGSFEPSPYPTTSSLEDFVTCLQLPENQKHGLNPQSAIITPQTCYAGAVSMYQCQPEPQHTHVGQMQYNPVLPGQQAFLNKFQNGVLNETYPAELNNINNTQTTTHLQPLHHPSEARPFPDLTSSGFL

COc1ccc2c(=O)c(C)c(-c3ccccc3)oc2c1CN(C)C
active: Potency [4] 11.9 µM
inactive: Potency [1] | Potency [2] | Potency [3] | Potency [5] | Potency [6] | Potency [7] | max activation [8] -1.96%

CC(=O)[C@]1(O)Cc2c(O)c3c(c(O)c2[C@@H](O[C@H]2C[C@H](N)[C@H](O)[C@H](C)O2)C1)C(=O)c1c(O)cccc1C3=O
active: Potency [9] 150 nM and 188 nM | Potency [10] 119 nM | Potency [11] 3.38 µM [inconclusive] and 6.01 µM [inconclusive] | Potency [2] 18.8 µM and 23.7 µM | Potency (Aromatase (Homo sapiens)) 3.35 µM | Potency [3] 26.6 µM | Potency [5] 4.73 µM and 13.3 µM
inactive: Potency [1] | Potency [4] | PLD induction [7] -0.0504% [at 7.66 µM] | Potency [12]
14.1 µM (active) and inactive: Potency [13]

CCSc1ccc2c(c1)N(CCCN1CCN(C)CC1)c1ccccc1S2
inactive: Potency [9] | Potency [1] | Potency [2] | Potency (Aromatase (Homo sapiens)) | Potency [3] | Potency [4] | Potency [5] | Potency [6] | Potency [7] | max activation [8] -0.528% | Potency [13]

C#C[C@]1(O)CC[C@H]2[C@@H]3CCC4=C(CCC(=O)C4)[C@H]3CC[C@@]21C
inactive: Potency [1] | Potency [14] | Potency [2] | Potency (Aromatase (Homo sapiens)) | Potency [3] | Potency [4] | Potency [5] | Potency [6] | Potency [7] | max activation [8] 5.01% | Potency [13]

COc1ccc2c(c1)N(C[C@H](C)CN(C)C)c1ccccc1S2
active: Potency [9] 4.52 µM | Potency [10] 10100 nM | Potency [7] 8.91 µM
inactive: Potency [15] | Potency [16] | Potency [1] | Potency [11] | Potency [17] | Potency [14] | Potency [2] | Potency [4] | Potency [6] | max activation [8] -5.19%

CCC(=O)NCCC1CCc2ccc3c(c21)CCO3 (configuration not stated)
active: Potency [17] 4.22 µM | Potency [13] 28.2 µM
inactive: Potency [9] | Potency [15] | Potency [1] | Potency [11] | Potency [2] | Potency (Aromatase (Homo sapiens)) | Potency [3] | Potency [4] | Potency [5] | Potency [6] | Potency [7] | max activation [8] -2.75%

CCOC(=O)Oc1c(OC)cc(C(=O)O[C@@H]2C[C@@H]3CN4CCc5c([nH]c6cc(OC)ccc56)[C@H]4C[C@@H]3[C@H](C(=O)OC)[C@H]2OC)cc1OC
inactive: Potency [9] | Potency [15] | Potency [1] | Potency [2] | Potency [5] | Potency [7] | max activation [8] -0.121%

COC(=O)C1=C(C#N)NC(C)=C(C(=O)OC(C)C)C1c1cccc([N+](=O)[O-])c1 (configuration not stated)
inactive: Potency [1] | Potency [11] | Potency [17] | Potency [14] | Potency [2] | Potency [4] | Potency [7]
active: Potency (Aromatase (Homo sapiens)) 29.8 µM | Potency [8] 7.94 µM

CCc1ccc(S(=O)(=O)O)cc1
inactive: Potency [9] | Potency [10] | Potency [15] | Potency [1] | Potency [14] | Potency [2] | Potency (Aromatase (Homo sapiens)) | Potency [3] | Potency [5] | Potency [6] | Potency [7] | max activation [8] -0.665% | Potency [13]
active: Potency [11] 4.77 µM [inconclusive] | Potency [17] 0.298 µM | Potency [4] 11.9 µM

O=C(c1cc2ccccc2o1)N1CCN(Cc2ccccc2)CC1
inactive: Potency [9] | Potency [10] | Potency [15] | Potency [16] | Potency [1] | Potency [11] | Potency [17] | Potency [2] | Potency (Aromatase (Homo sapiens)) | Potency [3] | Potency [5] | Potency [6] | Potency [7] | Potency [12] | Potency [13]

CC(C)(CO)[C@@H](O)C(=O)NCCC(=O)NCCSSCCNC(=O)CCNC(=O)[C@H](O)C(C)(C)CO
inactive: Potency [9] | Potency [10] | Potency [15] | Potency [16] | Potency [1] | Potency [11] | Potency [17] | Potency [2] | Potency (Aromatase (Homo sapiens)) | Potency [3] | Potency [4] | Potency [6] | Potency [7] | max activation [8] -1.96% | Potency [13]

CCC[C@@H]1C[C@@H](C(=O)N[C@@H]([C@H]2O[C@H](SC)[C@H](O)[C@@H](O)[C@H]2O)[C@H](C)Cl)N(C)C1
inactive: Potency [9] | Potency [15] | Potency [16] | Potency [1] | Potency [11] | Potency [17] | Potency [14] | Potency [2] | Potency (Aromatase (Homo sapiens)) | Potency [3] | Potency [4] | Potency [5] | Potency [6] | Potency [7] | max activation [8] 7.71% | Potency [13]

COC(=O)[C@H]1[C@H]2C[C@@H]3c4[nH]c5ccccc5c4CCN3C[C@H]2C[C@@H](OC(=O)c2cc(OC)c(OC)c(OC)c2)[C@@H]1OC
active: Potency [9] 26.6 µM | Potency [10] 2.11 µM and 21.1 µM | Potency [16] 2.39 µM [inconclusive] | Potency [14] 6.68 µM | Potency (Aromatase (Homo sapiens)) 5.96 µM and 29.8 µM | Potency [4] 13.3 µM and 6.68 µM
inactive: Potency [1] | Potency [11] | Potency [17] | Potency [2] | Potency [5] | Potency [7] | max activation [8] -18.7% | Potency [13]
6.68 µM (active) and inactive: Potency [3]

C[C@]12CCC(=O)C=C1CC[C@@H]1[C@@H]2[C@@H](O)C[C@@]2(C)[C@H]1CC[C@]2(O)C(=O)COP(=O)(O)O
inactive: Potency [9] | Potency [10] | Potency [15] | Potency [1] | Potency [2] | Potency (Aromatase (Homo sapiens)) | Potency [3] | Potency [5] | Potency [6] | Potency [7] | max activation [8] 11.6%
active: Potency [17] 29.8 µM

CN[C@H]1CCc2cc(OC)c(OC)c(OC)c2-c2ccc(OC)c(=O)cc21
active: Potency [9] 0.119 µM | Potency [10] 84.1 nM | Potency [14] 0.0841 µM | Potency [13] 1 µM
inactive: Potency [15] | Potency [16] | Potency [17] | Potency [2] | Potency (Aromatase (Homo sapiens)) | Potency [3] | Potency [6] | Potency [7] | Potency [12]
